# Assay results reported in PubChem BioAssay (EPA / NIEHS).
# Inconclusive results are not listed. Active and inactive are the calls of the source. How the source made its calls: active means hit-call score of the fitted dose curve at least 0.9, where 1 is the maximum; inconclusive means response in the unintended direction; inactive means score below 0.9.
# Experiments:
# [1] = target: human LYN Proto-Oncogene, Src family Tyrosine Kinase (LynA), LYN (gene 4067) (UniProt P07948); assay: NVS_ENZ_hLynA: NovaScreen (NVS) Enzymatic Assay for human LYN Proto-Oncogene, Src family Tyrosine Kinase (LynA) (AID 2283173)
# In short: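 Recombinant kinase with fluorescent substrate; product separated from substrate by electrophoretic mobility shift and read 1 h after dosing. Duplicate screen at 25 uM, then concentration-response up to 50 uM; activity scored as signal loss against DMSO.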
# [2] = target: human Phosphodiesterase 10 (PDE10), PDE10A (gene 10846) (UniProt Q9Y233); assay: NVS_ENZ_hPDE10: NovaScreen (NVS) Enzymatic Assay for human Phosphodiesterase 10 (PDE10) (AID 2283195)
# In short: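 Recombinant human PDE10 with fluorescent substrate, 1 h, product separated by electrophoretic mobility shift. Loss of enzyme activity fitted against DMSO; initial screen 25 uM in duplicate, actives run to 50 uM maximum.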
# [3] = target: human Matrix Metalloproteinase-9 (MMP9), MMP9 (gene 4318) (UniProt P14780); assay: NVS_ENZ_hMMP9: NovaScreen (NVS) Enzymatic Assay for human Matrix Metalloproteinase-9 (MMP9) (AID 2283190);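 further: cell-free recombinant MMP9 protease activity read by fluorescent substrate signal; active means inhibition seen as loss of fluorescence signal versus DMSO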
# In short: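 Cell-free fluorescence-intensity enzyme activity assay using extracted protein, read 1 h after dosing. Loss of signal versus DMSO baseline indicates inhibition; primary screen in duplicate at 25 uM, actives followed up in concentration series.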
# [4] = target: human MAP Kinase-Activated Protein Kinase 2 (MAPKAPK2), MAPKAPK2 (gene 9261) (UniProt P49137); assay: NVS_ENZ_hMAPKAPK2: NovaScreen (NVS) Enzymatic Assay for human MAP Kinase-Activated Protein Kinase 2 (MAPKAPK2) (AID 2283178)
# In short: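 Cell-free recombinant human MAPKAPK2 activity measured by fluorescence with electrophoretic mobility shift separation of substrate and product, 1 hr after dosing. Loss of signal versus DMSO; primary screen at 25 uM, concentration-response up to 50 uM.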
# [5] = target: Serine/threonine-protein phosphatase PP1-alpha catalytic subunit (Homo sapiens) (UniProt P62136); assay: NVS_ENZ_hPPP1CA: NovaScreen (NVS) Enzymatic Assay for human Protein Phosphatase 1 Aatalytic subunit Alpha (PPP1CA) (AID 2283200)
# In short: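 Recombinant enzyme activity read by fluorescence with electrophoretic mobility shift separating substrate from product, 1.33 h after dosing; loss of signal vs DMSO baseline. Primary screen in duplicate at 25 uM; actives retested in concentration-response up to 50 uM.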
# Chain of human Matrix Metalloproteinase-9 (MMP9), MMP9 (gene 4318) (P14780 whole entry, looked up): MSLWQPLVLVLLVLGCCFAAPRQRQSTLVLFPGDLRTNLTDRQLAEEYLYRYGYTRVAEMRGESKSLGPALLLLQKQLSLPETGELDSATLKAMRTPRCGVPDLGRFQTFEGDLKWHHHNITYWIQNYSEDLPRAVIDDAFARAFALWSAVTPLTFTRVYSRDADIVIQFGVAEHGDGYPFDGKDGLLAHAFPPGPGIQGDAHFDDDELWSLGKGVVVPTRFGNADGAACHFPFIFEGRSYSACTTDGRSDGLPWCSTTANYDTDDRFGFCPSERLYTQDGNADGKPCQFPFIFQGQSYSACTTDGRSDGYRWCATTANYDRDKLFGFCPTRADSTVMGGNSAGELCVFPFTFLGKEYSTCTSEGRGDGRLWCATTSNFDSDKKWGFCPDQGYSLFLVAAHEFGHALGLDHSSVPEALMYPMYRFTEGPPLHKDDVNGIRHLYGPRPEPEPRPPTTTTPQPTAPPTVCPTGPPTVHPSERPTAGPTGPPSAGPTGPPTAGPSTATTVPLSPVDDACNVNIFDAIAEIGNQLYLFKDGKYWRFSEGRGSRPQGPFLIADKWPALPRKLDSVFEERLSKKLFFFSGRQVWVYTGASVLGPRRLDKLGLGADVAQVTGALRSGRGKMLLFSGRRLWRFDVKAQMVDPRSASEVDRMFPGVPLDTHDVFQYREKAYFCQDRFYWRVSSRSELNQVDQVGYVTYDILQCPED
# Chain of human Phosphodiesterase 10 (PDE10), PDE10A (gene 10846) (Q9Y233 whole entry, looked up): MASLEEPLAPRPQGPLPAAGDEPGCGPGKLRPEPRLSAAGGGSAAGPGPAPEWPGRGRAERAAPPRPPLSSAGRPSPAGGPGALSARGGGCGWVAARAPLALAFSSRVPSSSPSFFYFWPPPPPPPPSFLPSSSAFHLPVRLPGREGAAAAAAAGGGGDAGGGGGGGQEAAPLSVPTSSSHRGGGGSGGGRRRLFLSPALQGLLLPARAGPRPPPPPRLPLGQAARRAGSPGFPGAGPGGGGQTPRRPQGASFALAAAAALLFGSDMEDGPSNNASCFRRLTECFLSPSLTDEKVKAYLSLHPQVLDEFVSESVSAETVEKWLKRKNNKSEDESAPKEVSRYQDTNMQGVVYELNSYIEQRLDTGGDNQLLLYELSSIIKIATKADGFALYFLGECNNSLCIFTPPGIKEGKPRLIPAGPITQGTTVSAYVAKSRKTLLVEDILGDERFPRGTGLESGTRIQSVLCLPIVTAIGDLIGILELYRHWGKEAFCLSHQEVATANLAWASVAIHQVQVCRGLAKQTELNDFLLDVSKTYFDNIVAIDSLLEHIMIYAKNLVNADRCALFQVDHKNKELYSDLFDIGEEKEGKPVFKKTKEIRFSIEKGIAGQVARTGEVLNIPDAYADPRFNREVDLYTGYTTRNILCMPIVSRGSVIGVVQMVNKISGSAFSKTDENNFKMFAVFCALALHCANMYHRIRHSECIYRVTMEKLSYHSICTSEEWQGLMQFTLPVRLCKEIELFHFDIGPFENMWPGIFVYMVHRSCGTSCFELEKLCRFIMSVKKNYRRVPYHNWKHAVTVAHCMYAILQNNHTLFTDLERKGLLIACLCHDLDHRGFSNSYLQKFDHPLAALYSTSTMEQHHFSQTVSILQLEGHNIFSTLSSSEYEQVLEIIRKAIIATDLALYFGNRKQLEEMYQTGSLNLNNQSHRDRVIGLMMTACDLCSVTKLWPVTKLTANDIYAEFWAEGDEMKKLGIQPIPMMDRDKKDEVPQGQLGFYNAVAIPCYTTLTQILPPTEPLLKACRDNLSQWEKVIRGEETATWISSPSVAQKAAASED
# Chain of Serine/threonine-protein phosphatase PP1-alpha catalytic subunit (Homo sapiens) (P62136 whole entry, looked up): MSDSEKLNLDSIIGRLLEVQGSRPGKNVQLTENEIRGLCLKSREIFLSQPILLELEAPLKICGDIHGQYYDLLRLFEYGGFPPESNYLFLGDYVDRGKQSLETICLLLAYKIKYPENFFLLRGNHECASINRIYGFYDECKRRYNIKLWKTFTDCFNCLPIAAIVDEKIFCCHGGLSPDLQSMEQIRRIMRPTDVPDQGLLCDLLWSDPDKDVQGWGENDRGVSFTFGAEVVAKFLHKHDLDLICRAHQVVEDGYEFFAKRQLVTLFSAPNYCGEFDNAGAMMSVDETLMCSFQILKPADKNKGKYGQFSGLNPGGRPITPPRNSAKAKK
# Chain of human LYN Proto-Oncogene, Src family Tyrosine Kinase (LynA), LYN (gene 4067) (P07948 whole entry, looked up): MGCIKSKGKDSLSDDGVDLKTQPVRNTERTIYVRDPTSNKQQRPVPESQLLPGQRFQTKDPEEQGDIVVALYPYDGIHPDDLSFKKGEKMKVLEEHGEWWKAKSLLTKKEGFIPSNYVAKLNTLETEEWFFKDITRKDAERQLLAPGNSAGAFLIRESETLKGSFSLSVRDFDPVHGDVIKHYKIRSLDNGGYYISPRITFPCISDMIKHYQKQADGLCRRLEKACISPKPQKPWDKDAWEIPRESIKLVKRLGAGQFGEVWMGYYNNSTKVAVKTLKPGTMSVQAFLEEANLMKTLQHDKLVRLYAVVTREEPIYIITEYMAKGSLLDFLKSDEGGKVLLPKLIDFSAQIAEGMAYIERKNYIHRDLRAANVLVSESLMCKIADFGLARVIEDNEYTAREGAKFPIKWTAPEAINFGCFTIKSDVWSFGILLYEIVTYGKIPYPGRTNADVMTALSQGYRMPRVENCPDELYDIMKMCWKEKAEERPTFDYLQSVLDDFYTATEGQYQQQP
# Chain of human MAP Kinase-Activated Protein Kinase 2 (MAPKAPK2), MAPKAPK2 (gene 9261) (P49137 whole entry, looked up): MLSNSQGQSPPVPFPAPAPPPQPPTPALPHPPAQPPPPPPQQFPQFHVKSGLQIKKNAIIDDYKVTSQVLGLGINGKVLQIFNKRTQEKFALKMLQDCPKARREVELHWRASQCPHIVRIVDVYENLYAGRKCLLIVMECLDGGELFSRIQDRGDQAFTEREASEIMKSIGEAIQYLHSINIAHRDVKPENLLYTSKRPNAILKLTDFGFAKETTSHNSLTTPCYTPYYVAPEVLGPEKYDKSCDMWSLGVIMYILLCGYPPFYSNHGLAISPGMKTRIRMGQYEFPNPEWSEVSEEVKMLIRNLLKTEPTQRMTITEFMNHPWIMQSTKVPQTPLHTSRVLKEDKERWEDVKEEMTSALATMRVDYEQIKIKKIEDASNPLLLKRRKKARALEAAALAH
structure (smiles),measurement,setting,value
OCCN(CCO)CCO,outcome,[1],inactive
CC(C)(C)c1ccc(CCOc2ncnc3ccccc23)cc1,outcome,[2],inactive
CCCCOP(=O)(CCCC)OCCCC,outcome,[2],inactive
CCOP(=O)(OCC)OC(=CCl)c1ccc(Cl)cc1Cl,AC50,[3],22.8 µM (active)
COc1ccccc1N,outcome,[4],inactive
same,outcome,[2],inactive
same,AC50,[5],14.8 µM (active)
CCCCN(CCCC)C(=S)[S-].CCCCN(CCCC)C(=S)[S-].[Ni+2],AC50,[3],12.5 µM (active)
CC(C)(C)c1cc([N+](=O)[O-])cc(C(C)(C)C)c1O,AC50,[3],1.64 µM (active)
C#CCOC(=O)/C=C(C)/C=C/CC(C)CCCC(C)C (stereo not given),AC50,[3],7.1 µM (active)
